Data on 40 molecules can be found in PubChem BioAssay (Tox21).

The source made the active and inactive calls. Calls come from the whole dose curve; as a rule, active = well fitted curve in the direction sought with a large enough effect in the repeat runs; inconclusive = weak or mixed curves; inactive = flat fitted curve, though single readings scatter.
% is set by controls: 0 for no effect and ±100 for the full control effect.

The nature of the assay: qHTS assay to test for compound auto fluorescence at 535 nm (green) in HepG2 cells (AID 720675). The following applies: green autofluorescence 485/535 nm, 1 h; series mostly up to 91.3 µM. The text has this:
National Center for Advancing Translational Sciences [NCATS]
NIH Chemical Genomics Center [NCGC]
U.S. Environmental Protection Agency [EPA]
National Institutes of Environmental Health Sciences [NIEHS]
National Toxicology Program [NTP]
U.S. Food and Drug Administration [FDA]
Compound auto fluorescence often interferes with screening of the compound library against various biological targets and signaling pathways. Some of these compounds may have fluorophoric properties. Such properties may interfere with the assay outputs resulting in false positives and/or negatives. To decrease such complications and ensure the compound activities are relevant in terms of biological response, the Tox21 10K compound library was screened for auto fluorescence.
From the fluorophores used as reporter signals in our screening assays, the auto fluorescence equivalencies of compounds against three fluorophores have been evaluated: Triamterene, Fluorescein and Rose Bengal sodium for blue, green and red fluorescence, respectively. The fluorescence intensities were measured using Excitation/Emission wavelengths at 405/460nm, 485/535nm and 540/590nm for blue, green and red labels, respectively. This assay includes the green fluorescence data.
Tox21 Assay Protocol Summary:
2,000 HepG2 cells in 5 uL of culture medium (MEM containing 10% FBS) per well were dispensed into black wall/clear bottom 1536-well plates using a Multidrop Combi Dispenser (ThermoFisher Scientific, Waltham, MA). The assay plates were incubated overnight at 37 C to allow cell attachment to the well bottom, followed by the transfer of 23 nL compound or DMSO vehicle by a pintool work station (Kalypsys , San Diego, CA). After the assay plates were incubated for 1 hr at 37 C and 5% CO2, fluorescence intensities in the assay plates were measured by an Envision (PerkinElmer, Shelton, CT) plate reader using three labels for measuring blue, green and red fluorescence at […] 460, 535 and 590 nm respectively.
In general terms: In qHTS, concentration-response curves come from the screen itself.
On to `O=C1OC(=O)c2ccccc21`, for which the result was inactive. Still for that read-out and setting: then `CC(=O)Nc1ccc(C)cc1`, with “inactive”; and `C=CC(C)(O)CC/C=C(\C)CC` (stereo not given), with “inactive”; and `C=C(C)C(=O)OC`, with “inactive”. Take `CO[Si](CCCS)(OC)OC`: the result was inactive. The same measure, in the same setting: for `CO/N=C(/C(=O)N[C@@H]1C(=O)N2C(C(=O)O)=C(Cn3nnc(C)n3)CS[C@H]12)c1csc(N)n1` the value was “inactive”. On to `COc1cc(C=O)ccc1OC(=O)C(C)C`, for which the call was inactive.

As to `CCCCCCCCCCC`, the molecule was classed as inactive. Take `CC(Cl)COP(=O)(OCC(C)Cl)OCC(C)Cl` (stereo not given): the molecule was classed as inactive. Still for that read-out and setting: then `CNC(=O)C(c1ccccc1)c1ccccc1`, with “inactive”; and `CC1(N)CCC(C(C)(C)N)CC1` (stereo not given), with “inactive”. In the case of `CCC(C)(CCC(C)C)C(=O)[O-].CCC(C)(CCC(C)C)C(=O)[O-].[Zn+2]` (stereo not given), the molecule was called inactive.

Take `CCCCCCCCCCCCOC(C)=O`: the result was inactive.

As to `CCCCC(=O)N(C)C`, the call was inactive. Same read-out and setting: for `O=C(/C=C/c1ccccc1)NCCO` the value was “inactive”; for `C1=CCC(c2ccccc2)CC1` (stereo not given), “inactive”. As for `C=COCCOCCOC=C`, the result was inactive.

For `Cc1ccc2c(c1)c1c3n2CCNC3CCC1` (stereo not given), the call was inactive. For `O=S1(=O)CCCC1`, the call was inactive. Turning to `CCN(CCO)c1cccc(C)c1`, the outcome was inactive. The same measure, in the same setting: for `CCOc1ccc(NC(=O)OC(C)C)cc1OCC` the value was “inactive”. On the same count and under the same terms, then `COc1ccc(/C=N/NC(=O)c2ccncc2)cc1OC`, with “inactive”.

As for `BrC/C=C/CBr`, the fluorescence, % of fluorescein control is -0.0535% [at 18.6 µM] (inactive). Consider `CCC(O)C(C)(C)C` (stereo not given), for which the result was inactive. With `CCN1CN(CC)CN(CC)C1`, the outcome was inactive.

`CCCCC(CC)COC(=O)c1ccccc1` (stereo not given): the result was inactive. In the case of `Cc1c(C(C)C)c(=O)n(-c2ccccc2)n1C`, the outcome was inactive. On to `CCCCCCCCOC(C)=O`, for which the call was inactive. Same read-out and setting: then `C[C@H](CCC(=O)NCC(=O)O)[C@H]1CC[C@H]2[C@@H]3[C@H](O)C[C@@H]4C[C@H](O)CC[C@]4(C)[C@H]3C[C@H](O)[C@]12C`, with “inactive”; and `Cc1nc2ccccc2c(=O)o1`, with “inactive”.

Take `O=C(CN1CCN(Cc2ccc3c(c2)OCO3)CC1)N1c2ccccc2Sc2ccccc21`: the molecule was called inactive. For the molecule `C/C=C(\C)C(=O)OCC/C=C\CC`, the outcome was inactive. Same read-out and setting: for `NS(=O)(=O)c1ccc(Cl)c(S(N)(=O)=O)c1` the value was “inactive”.

As for `COCCOCCOCCOC`, the molecule was classed as inactive. For the molecule `CCCCCCCCCOCC1CO1` (stereo not given), the call was inactive. For `Nc1ccc(S(=O)(=O)Nc2ccccn2)cc1`, the fluorescence, % of fluorescein control was -0.201% [at 18.6 µM] (inactive). In the case of `FC(F)(F)/C(=N\OCC1OCCO1)c1ccc(Cl)cc1`, the molecule was classed as inactive.

Consider `Cc1ccc(S(=O)(=O)NC(=O)NC2CCCCCCC2)cc1`, for which the call was inactive. Consider `NCCc1ccn[nH]1`, for which the fluorescence, % of fluorescein control is 0.0074% [at 18.6 µM] (inactive).

For the molecule `CC(=O)OC(C(=O)c1ccccc1)c1ccccc1` (stereo not given), the call was inactive.
